Screening data from PubChem.
Hits are enriched below; roughly 1.4% of the tested compounds scored in any of these assays.
A3G deaminase: blocks human APOBEC3G single-stranded DNA deamination; AID 493012; 0.28% of 330,000 active; recombinant A3G, ssDNA deamination FAM/TAMRA fluorescence; inhibition, % at 20 µM;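 active = inhibition of at least 40% at 20 µM, with no more than 30% in the related APOBEC3A deaminase screen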;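 also: plate controls were DMSO wells with A3G for no effect and wells lacking A3G enzyme for full effect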
APOBEC3A inh: inhibitors of human APOBEC3A DNA deaminase. recombinant A3A, FAM/TAMRA ssDNA deamination fluorescence. inhibition, % at 20 µM. 0.41% of 330,000 active;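 active = at least 40% inhibition at 20 µM here, with at most 30% in a related deaminase screen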;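 also: plate controls were A3A with DMSO for no effect and wells lacking A3A enzyme for full effect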
GRK2 inh: human GRK2 inhibition via aptamer displacement; P25098; 0.59% of 330,000 active; inhibition of aptamer binding, % at 10 µM; bead flow cytometry, FAM-aptamer displacement from GRK2;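 active = inhibition of aptamer binding above 40%, roughly 3 SD of noise, on plates passing a quality check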;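 also: median bead fluorescence of bound FAM aptamer so fluorescent compounds give negative values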
VLA-4 inh: inhibition in a human VLA-4 binding assay. VLA-4 expressing cells, ligand binding flow cytometry. P13612. inhibition, % (about 7 µM as worked out from the volumes in the protocol). 0.2% of 330,000 active. AID 2557; in the data active = inhibition above about 50%
Target sequence (P13612 whole entry, looked up): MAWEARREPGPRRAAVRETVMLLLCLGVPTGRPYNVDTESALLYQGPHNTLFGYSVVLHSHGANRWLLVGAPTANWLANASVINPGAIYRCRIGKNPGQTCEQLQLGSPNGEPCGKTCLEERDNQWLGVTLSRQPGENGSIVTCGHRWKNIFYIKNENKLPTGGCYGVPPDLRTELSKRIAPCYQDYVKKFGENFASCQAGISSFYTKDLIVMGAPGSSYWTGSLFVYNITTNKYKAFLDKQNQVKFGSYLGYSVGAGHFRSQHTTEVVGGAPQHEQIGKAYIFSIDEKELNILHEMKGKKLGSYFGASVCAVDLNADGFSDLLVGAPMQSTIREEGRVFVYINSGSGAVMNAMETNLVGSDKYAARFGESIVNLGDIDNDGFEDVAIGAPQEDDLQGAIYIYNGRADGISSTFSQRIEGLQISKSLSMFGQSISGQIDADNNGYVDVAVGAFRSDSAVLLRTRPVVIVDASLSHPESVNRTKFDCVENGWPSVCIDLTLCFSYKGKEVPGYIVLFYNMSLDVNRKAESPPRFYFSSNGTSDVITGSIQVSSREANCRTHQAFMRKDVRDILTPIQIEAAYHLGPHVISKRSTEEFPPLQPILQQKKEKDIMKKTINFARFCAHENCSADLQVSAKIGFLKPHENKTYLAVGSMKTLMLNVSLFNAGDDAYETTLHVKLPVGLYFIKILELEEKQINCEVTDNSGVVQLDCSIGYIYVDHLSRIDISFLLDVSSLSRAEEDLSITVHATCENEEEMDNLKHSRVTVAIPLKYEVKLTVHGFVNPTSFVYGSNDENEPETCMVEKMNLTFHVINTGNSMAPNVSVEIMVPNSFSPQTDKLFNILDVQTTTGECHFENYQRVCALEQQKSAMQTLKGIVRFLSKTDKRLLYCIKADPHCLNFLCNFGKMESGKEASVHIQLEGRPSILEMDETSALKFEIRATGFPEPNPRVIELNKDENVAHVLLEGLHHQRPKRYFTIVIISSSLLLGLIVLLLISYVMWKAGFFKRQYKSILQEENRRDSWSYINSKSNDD
GRK2 inh confirm: confirmation of human GRK2 inhibitors displacing RNA aptamer | shares compounds with GRK2 inh | bead-bound GRK2, FAM-aptamer displacement, flow cytometry | aptamer displacement, % at 10 µM | 4% of 2,000 active;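 active = aptamer displacement above 40%, near three times the noise of non-fluorescent compounds, on plates passing quality checks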;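 also: negative values mostly reflect intrinsic compound fluorescence rather than true enhancement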
Aptamer quench 1: quenches fluorescent RNA aptamer, GRK2 hit artifact | 110 tested, under 10 active | Fluorescent RNA aptamer beads, quenching, flow cytometry; active compounds read high | fluorescence change (kMESF span), kMESF (no concentration beside the values) | shares compounds with GRK2 inh;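 active = compounds whose bead fluorescence drops by more than 37 kMESF across the dose range, marking them as dye quenchers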
FAM quench CP1: aptamer fluorescence quenching in GRK2 counter-screen; 2,000 tested, under 10 active; AID 504580; Carboxyfluorescein RNA aptamer on beads, flow cytometry quenching; active compounds read low; fluorescence response (% of DMSO), % at 10 µM; shares compounds with GRK2 inh;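 active = compounds that quench the bead-bound fluorescent RNA probe, cutting fluorescence to under half of the solvent control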;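 also: counterscreen run without GRK2 so only probe quenching by compound is measured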
GRK2 CP2: confirmation of human GRK2 inhibitors binding RNA aptamer site. shares compounds with GRK2 inh. bead-bound GRK2, FAM-aptamer displacement, flow cytometry. inhibition of aptamer binding, % at 10 µM. 360 tested, under 10 active;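 active = inhibition of aptamer binding above 40%, about triple the noise seen with nonglowing compounds, on plates passing quality control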;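 also: negative values mostly come from compounds that fluoresce themselves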
FAM quench SP: counter-screen for GRK2 binding hits: quenchers of fluorescent RNA aptamer | shares compounds with GRK2 inh | carboxyfluorescein RNA aptamer beads, flow cytometry quenching; active compounds read low | fluorescence response vs DMSO, % at 10 µM | 360 tested, under 10 active | AID 588494;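 active = response vs DMSO under 50%, meaning signal dropped by over half, treated as fluorescence quencher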;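 also: labelled aptamer on streptavidin beads without GRK2 as a quench counter-screen; 100% = bead fluorescence of DMSO wells and lower means quenching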
An asterisk follows results filed as active; · = no result given.

SMILES	A3G deaminase	APOBEC3A inh	GRK2 inh	VLA-4 inh	GRK2 inh confirm	FAM quench CP1	others
COc1cccc2sc(NN)nc12	-3	-3	1	-2	·	·
CC1Cc2nc(SCC(=O)N3CCCC3)n(C)c(=O)c2S1 (stereo not drawn)	-9	-3	100*	9	-1	96
Cc1c(NC(=O)NC(C)N2C(=O)C3C4C=CC(C4)C3C2=O)c(=O)n(-c2ccccc2)n1C (stereo not drawn)	15	-1	81*	0	3	101
COc1cc(/C=C(\C#N)C(=O)NCc2ccccc2)ccc1OCc1ccc(C(=O)O)cc1	0	-2	0	11	·	·
CCCCN(C)C(=O)c1cc2c(Cl)nc3ccccc3c2s1	-9	-4	49*	10	0	102
CCOc1ccc(CCNC(=O)c2cccc(S(=O)(=O)N3CC(C)OC(C)C3)c2)cc1OCC (stereo not drawn)	-4	30	0	17	·	·
Cc1c(C(=O)OC(C)C(=O)N(C)Cc2ccccc2)oc2ccccc12 (stereo not drawn)	-4	-2	0	-2	·	·
O=C(Cc1cccs1)NCc1cccc(Br)c1	-3	3	55*	-4	2	102
O=C(COc1ccc(=O)n(-c2ccccc2)n1)Nc1ccccc1	-5	-6	1	4	·	·
COC(=O)C1CCN(CC(=O)NC(=O)Nc2ccccc2F)CC1	-8	12	1	0	·	·
Cc1c(NC(=O)c2n[nH]c(=O)c3ccccc23)c(=O)n(-c2ccccc2)n1C	-2	1	81*	-4	-1	109
O=c1ccc2cc(S(=O)(=O)N3CCOCC3)ccc2o1	-3	-1	56*	-17	-5	101
O=c1cc(CN2CCN(Cc3ccc(F)cc3)C(CCO)C2)[nH]c2ccccc12 (stereo not drawn)	-4	-7	41*	18	·	·	GRK2 CP2=1;FAM quench SP=99
CC(C)N1CCN(Cc2ccncc2)CC1CCO (stereo not drawn)	-9	-1	1	18	·	·
COc1ccccc1CNC(=O)c1cccc(S(=O)(=O)N2CCN(c3ccc(F)cc3)CC2)c1	-7	-4	1	14	-2	101
COCCCn1c(SCC(=O)NCc2ccco2)nc2sc3c(c2c1=O)CCC3	-4	1	3	-2	·	·	GRK2 CP2=13;FAM quench SP=100
CCOc1ccc(NC(=S)NC(=O)c2ccco2)cc1	-5	-1	74*	-34	-3	101
Nc1nc2c(nc(N3CCCCC3)n2[C@@H]2O[C@H](CO)[C@@H](O)[C@H]2O)c(=O)[nH]1	-2	-1	93*	21	-2	99
O=C(CSc1nnc(Nc2ccccc2F)s1)NC(=O)CN1CCCC1=O	4	27	47*	2	26	98
CCCCOc1c(Cl)cc(CNC(C)(C)CO)cc1OCC	-1	2	0	12	·	·
CC(=O)N1c2ccccc2C(C)(c2ccccc2)CC1(C)C (stereo not drawn)	-3	-1	3	-2	·	·
Cc1ccc(-n2c(N)c(C(=O)N3CCCCC3)sc2=S)cc1	37	-2	0	-8	·	·
COc1ccccc1C(CNC(=O)c1cccc(NS(=O)(=O)c2ccc(C)c(F)c2)c1)N(C)C (stereo not drawn)	4	1	0	12	·	·
O=C(O)Cn1c(-c2ccccc2)nc2ccccc21	-9	-5	2	28	·	·
CC1CC(C)CN(C(=O)CCNS(=O)(=O)c2cccs2)C1 (stereo not drawn)	-9	-7	3	0	·	·
SMILES	A3G deaminase	APOBEC3A inh	GRK2 inh	VLA-4 inh	GRK2 inh confirm	FAM quench CP1	others
Cn1c(SCC(=O)NCc2ccco2)nnc1-c1cccs1	-5	-1	86*	34	3	100
O=C(CCS(=O)(=O)c1ccc(Br)cc1)Nc1ccccn1	7	2	14	-24	4	99
Cc1c(C(=O)N2CCN(c3ccccn3)CC2)cccc1[N+](=O)[O-]	5	5	4	11	1	103
CCc1cc(CC)c(/C=N/NC(N)=O)c(CC)c1/C=N/NC(N)=O	-3	-1	0	-7	·	·
Cc1ccc(S(=O)(=O)C2(C(=O)NC3CCCC3)CC2)cc1	-3	3	0	0	·	·	GRK2 CP2=-28;FAM quench SP=103
CN1CCOC(=O)/C1=N/Nc1cc(Cl)ccc1Cl	-7	-1	57*	2	-6	96
Cc1cccc2c(C(=O)n3cccn3)cc(-c3ccccc3Cl)nc12	-6	7	3	7	-1	98
Cc1ccc2ccccc2[n+]1CCCS(=O)(=O)[O-]	0	7	3	-15	·	·
Cc1cc(NC(=O)c2ccc(Cl)cc2)no1	-4	-6	71*	-6	0	95
CCn1c(=O)c2sccc2n(CC(=O)NCCC2=CCCCC2)c1=O	-9	-3	1	6	·	·
CS(=O)(=O)N(Cc1ccccc1)c1ccc(C(=O)Nc2ccccc2C(=O)O)cc1	-3	-3	51*	-6	-3	96
CC1CC(C)CN(C(=O)c2cn(C)c3ccc(S(=O)(=O)N(C)C)cc3c2=O)C1 (stereo not drawn)	4	2	86*	10	1	103
O=C(COC(=O)/C=C/c1cccc(F)c1)Nc1ncccn1	9	8	45*	2	31	100
O=C(CCc1ccc(F)c(F)c1)NC1CCCN(Cc2ccc(Cl)cc2)C1 (stereo not drawn)	-1	-2	0	1	·	·
CC(C)[C@H](NC(=O)N1c2ccccc2NC(=O)[C@@H]1C(C)C)C(=O)N[C@@H](C(=O)O)c1ccccc1	-1	4	0	29	·	·
CCn1c(-c2sc(-c3ccccc3)nc2C)n[nH]c1=S	38	-2	0	13	·	·
CC1(C)Cc2c(sc3ncnc(NNC(=S)NCc4ccccc4)c23)CO1	-5	-4	91*	2	1	87
CN1CCN(c2ccc(-c3cccc(NC(=O)COc4ccccc4)c3)nn2)CC1	-9	-2	0	1	-11	96
CC(=O)c1cccc(NC(=O)c2cc(-c3ccc(F)cc3)on2)c1	-8	-3	0	8	-1	97
CC[N+](C)(CC)CCOC(=O)C(O)(c1ccccc1)C1CCCCC1 (stereo not drawn)	19	3	0	48	·	·
